The whole screen tested about 300,000 compounds, of which about 5,200 (1.7%) were called active.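 How the source made its calls: active means mean replicate activation of at least 50% with a set share of replicates each reaching 50%; inconclusive means only one of those two conditions met; inactive means mean below 50% and too few replicates reaching it.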 Shown is part of a subset that was picked to be rich in actives.
assay: HSF-1 activators, primary screen, NIH3T3-HGL cells, MG132 stress, luminescence, single point (AID 504408); conditions: NIH3T3-HGL HSF-1 luciferase reporter, MG132, 8 h; at 9 µM; hits give high values; 100% = twice DMSO control signal;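 further: 0% = median of the neutral control wells and 100% = twice that signal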

activation, active:
Cc1cccc(-c2noc(-c3ccc(F)cc3)n2)c1 55%, Cc1ccc(-n2ncc3c(N4CCN(c5ccc(F)cc5)CC4)ncnc32)c(C)c1 57.9%, Cc1cc(C(=O)N2CCN(c3ccccn3)CC2)c(C)o1 62.2%, O=C(CSc1nnc(-c2c[nH]c3ccccc23)o1)c1ccccc1 54.2%, COc1ccc(-c2csc3nc(-c4ccccc4F)oc(=O)c23)cc1OC 164%, CCSc1nnc(-c2cc3c(s2)-c2ccccc2CC3)o1 51.8%, O=C(CSc1cccc2cccnc12)N/N=C/c1cccnc1 161%, Cc1ccc(C(=O)Nc2ccc(C)c(S(=O)(=O)N(C)C)c2)s1 78.5%, Cc1cc(N/C=C\C(=O)c2ccc(Cl)c(Cl)c2)no1 54.6%, CN(C)CCCn1c(N)c(C#N)c2nc(C#N)c(C#N)nc21 76.2%, O=C1CCCN2N=C(SCC(=O)Nc3ccc(Br)cc3)SC2=N1 112%, Cc1nn(-c2ccccc2)c(Cl)c1/C=C/C(=O)c1ccc(O)cc1 76.9%, CCOC(=O)c1cnc(-c2ccccc2)nc1Oc1ccc(C)cc1 88.3%, Cc1cc(NC(=O)CSCc2ccccc2C)no1 56.3%, COc1ccc(C2CC(c3cccs3)=NN2c2nc(C)c(C(C)=O)s2)cc1OC (stereo not drawn) 149%, CC(=O)c1ccc(NC(=O)c2ccc3c(Cl)c4c(nc3c2)CCCC4)cc1 105%, CC(Oc1ccc(Cl)cc1)C(=O)OCC(=O)Nc1ncc(Cl)cc1Cl (stereo not drawn) 83.9%, COc1cc(/C=N/O)ccc1OCc1ccc([N+](=O)[O-])cc1 118%, O=C(CSc1nnc(-c2c[nH]c3ccccc23)n1-c1ccc(F)cc1)NCc1ccco1 58.5%

activation, inactive:
O=C(COc1ccccc1Cl)Nc1ccccc1C(=O)NC1CC1 -14.4%, COc1ccc(CCNC(=O)C(=O)NCC2CCCN2S(=O)(=O)c2cccs2)cc1OC (stereo not drawn) -2.01%, COC(=O)c1c(NC(=O)CSc2nncs2)sc2c1CCCCC2 17.2%, COc1ccc(C(=O)NC(C)CCc2ccccc2)c(OC)c1 (stereo not drawn) 15.4%, CCN(CC)CCn1c2c(c(SCC(=O)Nc3nc4ccccc4s3)nc1=O)CCCC2 -7.63%, O=C(CSc1nc2[nH]ncc2c(=O)[nH]1)Nc1ccc(F)cc1 -14.4%, CCOc1cc(N2CCOCC2)c(OCC)cc1NC(=O)COc1cccc2cccnc12 -23%, CC1(c2ccccc2)NC(=O)N(CC(=O)Nc2cc(Cl)ccc2N2CCOCC2)C1=O (stereo not drawn) -13.3%, O=C(COC(=O)c1cnccn1)Nc1ccc(Cl)cc1C(F)(F)F -12.3%, CCOC(=O)C1=C(CSc2nccn2C)NC(=O)NC1c1ccc(OC)cc1 (stereo not drawn) 30.7%, COc1ccccc1NC(=O)CCN1CCN(c2ccc(Cl)cc2)CC1 0.381%, O=C(c1ccccc1F)N1CCN(S(=O)(=O)c2ccc(Br)cc2)CC1 -5.95%, CCN(CC(=O)Nc1ccc(NC(C)=O)cc1)C(=O)C1CC(=O)N(Cc2ccc(C)cc2)C1 (stereo not drawn) 3.94%, COc1cccc(N2CC(NS(=O)(=O)c3cccs3)CC2=O)c1 (stereo not drawn) 2.81%, CN1CCN(C2Cc3ccc(Cl)cc3Sc3ccc(F)cc32)CC1 (stereo not drawn) -3.39%, N/C(Cc1ccc([N+](=O)[O-])cc1)=N\OC(=O)C1CCCCC1 -5.43%, CC(Oc1cccc(Cl)c1)C(=O)Nc1ccc(S(=O)(=O)Nc2ncccn2)cc1 (stereo not drawn) -4.25%, CCOC(=O)N1CCN(Cc2nnc(-c3ccccc3Cl)o2)CC1 -16.1%, COc1ccc(F)cc1S(=O)(=O)NCC(c1ccc2c(c1)OCO2)N1CCN(C)CC1 (stereo not drawn) 7.05%, O=C(Nc1ccc2nc3n(c(=O)c2c1)CCCC3)c1ccc(Cl)nc1 3.58%, Cc1ccc(S(=O)(=O)NC(C)C(=O)NCc2ccc(Cl)cc2)cc1 (stereo not drawn) 0.844%, COc1ccc(NS(=O)(=O)c2ccc(C)c(C(=O)N(C)Cc3ccc(OC)cc3OC)c2)cc1 -13.6%, Cc1nc(C)c(C(=O)N(c2ccc(C)c(C)c2)C(C(=O)NCc2ccco2)c2ccccc2)s1 (stereo not drawn) -5.39%, O=C(CC1SC(N2CCCC2)=NC1=O)Nc1ccc(C(=O)NCCc2ccc(F)cc2)cc1 (stereo not drawn) -12%, O=C(NCCC1CCCCN1S(=O)(=O)c1ccc(Cl)cc1)C(=O)NCc1ccco1 (stereo not drawn) 22.8%, OCCCNc1nc(-c2ccccc2)c2cc(Cl)ccc2n1 -8.88%, C(=N\Nc1ccc2ccccc2n1)/c1ccc2c(c1)OCO2 -41.8%, O=C(NCCS(=O)(=O)NCc1ccc(F)cc1)c1ccccc1 2.75%, COc1cc(/C=C(\C#N)c2nc3ccccc3[nH]2)ccc1O 20.9%, COc1ccc(-c2cc(C(=O)NCCCn3ccnc3)no2)cc1 -2.3%, CC(=O)N/C(=C\c1ccccc1)C(=O)OC(C)C(=O)N(C)c1ccccc1 (stereo not drawn) 2.37%, O=C(NCc1ccc2c(c1)OCO2)c1c(O)nc2sccn2c1=O 14.5%, CCOc1cc(/C=C2\SC(N3CCCCC3)=NC2=O)ccc1O 34.2%, Cc1cc(NC(=O)CCS(=O)(=O)c2ccc(F)cc2)no1 -7.32%, CCCCn1c(N)c(N(CCOC)C(=O)COc2c(C)cccc2C)c(=O)[nH]c1=O -3.47%, O=c1c2ccccc2nc2n1C(CSc1ccc(Cl)cc1)CN2 (stereo not drawn) -13%, CCOc1ncccc1C(=O)NNC(=O)c1cccc(S(=O)(=O)Nc2ccccc2OC)c1 -1.67%, COc1cc(/C=N\Nc2nc(-c3cccs3)c(NC(C)=O)s2)ccc1O -1.06%, O=C1CN(c2nc(-c3ccccc3)c3cc(Br)ccc3n2)c2ccccc2N1 -21.4%, Cc1ccc(NC(=O)CSCC(=O)Nc2sccc2C#N)cc1 -2.79%, CCCc1cc(=O)[nH]c2nnc(SCC(=O)Nc3nnc(SCC)s3)n12 -4.43%, O=C(Nc1ccccc1)Nc1ccccc1C(=O)NCc1ccco1 25.4%, O=C(NCCc1ccco1)C(=O)NCCC1CCCCN1S(=O)(=O)c1ccccc1 (stereo not drawn) 3.12%, O=C(NNC(=O)c1ccco1)Nc1ccccc1 12.4%, O=C(CN1C(=O)NC2(CCCC2)C1=O)OCCOc1ccc(F)cc1 3.21%, NC(=O)COC(=O)/C=C/c1ccc2ccccc2n1 -46.9%, COc1cc2c(cc1OC)CN(C(=O)c1cc(S(=O)(=O)N3CCCCC3)ccc1Cl)CC2 31.4%, COc1cccc(NC(=S)NCc2ccccn2)c1 15.3%, CSc1ccc(/C=N\NC(=O)COc2ccc(Cl)cc2Br)cc1 0.476%, O=C(COC(=O)Cc1ccccc1F)NNC(=O)c1ccc(Cl)cc1 -9.93%, Cc1ccc(C)c(C(C)NC(=O)C2CCCO2)c1 (stereo not drawn) 2.29%, Cc1ccc(S(=O)(=O)N(C)c2ccc(OCC(=O)OCc3ccc(C#N)cc3)cc2)cc1 -4.36%, CCN(CC(=O)NCc1cccs1)C(=O)c1ccc(OC)c(S(=O)(=O)N2CCOCC2)c1 -5.75%, N#Cc1ccc(-c2ccc(F)cc2)nc1Sc1ccccc1 -14.9%, Cc1ccc(Cl)c(OCC(=O)N(C)CC(=O)Nc2ccc(N3CCOCC3)cc2)c1 1.72%, CCCCn1c(N)c(N(CCOC)C(=O)c2cccc(S(=O)(=O)N(C)c3ccccc3)c2)c(=O)[nH]c1=O 0.234%, O=C1CCc2cc(S(=O)(=O)Nc3ccc(C(F)(F)F)cc3)cc3c2N1CC3 15.1%, CCOc1ccc(C(=O)Nc2cc(Cl)ccc2-n2cncn2)cc1OC -15.6%, CCC(CC)c1nnc(NC(=O)C2=COCCO2)s1 13.8%, Cc1nn(C)cc1C(=O)c1ccccc1 5.22%, COc1ccccc1C(=O)NCCC(=O)NC(C)CCc1ccccc1 (stereo not drawn) 0.822%, Cc1cc(C)c(-c2c(O)c3ccccc3n(C)c2=O)c(C)c1 -9.47%, Cc1ccc(C(=O)CN2C(=O)NC3(CCc4ccccc43)C2=O)c(C)c1 (stereo not drawn) 0.629%, Cc1ccc2nc(SCC(=O)Nc3cccc4ccccc34)nc(=O)n2c1 16.2%, Cn1ccsc1=NC(=O)c1cc(S(=O)(=O)N2CCOCC2)ccc1Cl 0.095%, CC(Oc1ccc(Br)cc1)C(=O)NCC(c1ccco1)N1CCCCC1 (stereo not drawn) 12.7%, O=C(c1ccc(Cl)cc1)c1cnc(Nc2ccccc2)s1 34.7%, CCOc1ccc(S(=O)(=O)Nc2ccc(C(=O)NCCCN3CCCC3=O)cc2)cc1 4.33%, COc1ccccc1N1N=C(c2cccs2)CC1c1ccccc1 (stereo not drawn) 9.62%, COc1cc(SC)ccc1C(=O)Nc1nc(C)cs1 -71.7%, Cc1c(C(=O)NCc2ccccc2)cnn1-c1ccccc1 2.05%, O=C(NNc1ncnc2c1cnn2-c1ccccc1)c1ccco1 13.2%, COc1ccc(S(=O)(=O)NCC(c2ccc(C)cc2)N2CCN(C)CC2)cc1OC (stereo not drawn) 5.43%, O=C(NCCSc1ncc(-c2ccccc2)[nH]1)c1ccco1 10.6%

— PubChem BioAssay AID504408 (Broad Institute, 2011)
